Most compounds without a hit are left out; they make up all but 3.1% or so of the library.
DRD3 agonist: qHTS of D3 Dopamine Receptor Agonist: qHTS. AID 652048, 2013. max activation, %. 410,000 tested, 0.58% active. D3R DiscoveRx beta-arrestin cells, luminescence, 90 min; in the data active means max activation above about 30%; further: 0% is about no effect
Target sequence (P35462 whole entry, looked up): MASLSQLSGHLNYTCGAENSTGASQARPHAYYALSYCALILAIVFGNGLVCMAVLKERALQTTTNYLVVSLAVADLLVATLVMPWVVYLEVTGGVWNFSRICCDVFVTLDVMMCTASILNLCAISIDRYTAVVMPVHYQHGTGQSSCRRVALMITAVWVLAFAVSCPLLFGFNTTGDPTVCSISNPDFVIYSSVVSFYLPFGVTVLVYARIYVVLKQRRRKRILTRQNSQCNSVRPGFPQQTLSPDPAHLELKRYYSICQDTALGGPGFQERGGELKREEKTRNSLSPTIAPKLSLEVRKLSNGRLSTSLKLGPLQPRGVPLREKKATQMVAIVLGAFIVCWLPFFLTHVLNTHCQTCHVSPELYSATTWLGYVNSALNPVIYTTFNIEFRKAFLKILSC
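Agonist mode: compounds and dopamine controls were applied to plated cells for 90 min at 37 degrees C after an overnight attachment at 1500 cells/well. Luminescent read-out followed 30 - 60 minutes at room temperature with DiscoveRx detection reagent.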
RGS4 inh: Inhibitors of Regulator of G Protein Signaling (RGS) 4: qHTS; Regulator of G-protein signaling 4 (Homo sapiens), P49798; Transcreener GDP fluorescence polarization, RGS4-accelerated GTP hydrolysis; Potency, µM (doses to about 114 µM), for inactives: at the top dose activity change, negative = inhibition, usual class: inhibitors; AID 504845, 2011; 390,000 tested, 0.039% active; active means well fitted inhibition curve with a large enough effect; inconclusive means small, poorly fitted or top-dose-only effect; inactive means no such curve, though single readings can be large or run the other way; further: potency means the concentration at half of the fitted maximal effect; on the % scale 0 is the no-effect control and ±100 the full control effect; nearly all actives have a fitted effect of over 75% in size
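MLSMR compounds (23 nl, pin-transferred) preincubated 10 min at room temperature with a 500nM (2x) first reagent, then RGS4 at 900nM (2x) plus Transcreener GDP mix added; fluorescence polarization (620/688 nm) read before and after 90 min at 30 °C.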
D3 antag: qHTS of D3 Dopamine Receptor Antagonist: qHTS. D(3) dopamine receptor (Homo sapiens), P35462. D3R cells, DiscoveRx beta-arrestin luminescence, antagonist mode; active compounds read low. max response, negative = inhibition, %. 360,000 tested, 2.5% active. AID 652054, 2013; in the data active means max response below about -50%; inconclusive means no clear call, values can overlap the other calls; further: on the % scale 0 is the no-effect control and ±100 the full control effect
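Cells plated overnight at 1500 cells/well, then exposed to library compounds with dopamine controls for 90 minutes at 37 degrees C. DiscoveRx reagent added for 30–60 minutes at room temperature; luminescence read, quantitative HTS format.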
uPA surface inh: qHTS for Inhibitors of Cell Surface uPA Generation; AID 540303, 2011; Potency, µM (titrated, usually from 38.3 µM), without a hit: top-dose activity change, negative = inhibition, hits mostly inhibitors; cell surface uPA generation assay, qHTS; 330,000 tested, 0.31% active; active means well fitted inhibition curve with a large enough effect; inconclusive means small, poorly fitted or top-dose-only effect; inactive means no such curve, though single readings can be large or run the other way; tested in mouse RAW 264.7 cells; further: potency means the concentration at half of the fitted maximal effect; on the % scale 0 is the no-effect control and ±100 the full control effect; nearly all actives have a fitted effect of over 55% in size
Starred values were filed as active, the others as inactive; ? = inconclusive; · = not tested or not shown; ! = a repeat was not active; [ ] = another dose, or the depositor's remark.

SMILES | DRD3 agonist | RGS4 inh | D3 antag | uPA surface inh
COc1ccc(CCn2c(C)cc(C(=O)CCl)c2C)cc1OC | -5.7 | 15.3% | -15.1 | 8.91µM*
CCCCCCCCN1C(=O)[C@H](CC(=O)N2CCN(C(=O)c3ccco3)CC2)C[C@@]2(C(=O)OC)CC(C)(C)CC=C12 | 7.8 | · | 30.7 | ·
Cc1ccc(C)c(N2CCN(CC3CC=CCC3)CC2)c1 (configuration not stated) | -29.0 | -15.4% | -72.9* | 0.7%
CCCCCCC(=O)O[C@H]1CC[C@H]2[C@@H]3CCc4cc(O)ccc4[C@H]3CC[C@]12C | -3.1 | · | · | ·
COc1ccc(CN2CCN(C(c3ccc(F)cc3)c3ccc(F)cc3)CC2)c(OC)c1OC | 0.0 | -5.7% | 0.0 | ?
Cc1ccc2oc(=O)c3cc(C(=O)Nc4ccccc4C(N)=O)sc3c2c1 | 2.6 | 8.1% | · | ·
Cc1cc(C(=O)N2CCC2(C)C(=O)NS(=O)(=O)c2cccc(OC(F)F)c2)nn1C (configuration not stated) | 74.0* | · | 0.0 | ·
Cc1cccnc1C(NC(=O)C1CCN(Cc2ccc(Cl)cc2)CC1)c1ccc(F)cc1 (configuration not stated) | -17.4 | · | 0.0 | ·
COc1cccc(-n2sc3c(c2=S)-c2cc(OC)ccc2NC3(C)C)c1 | -6.4 | -42.2% | -68.6* | -10.1%
CCOc1ccccc1OCCCOc1ccc(C)cc1Br | -1.4 | 25.8% | 46.0 | 11.0%
COc1ccccc1Nc1nc(N)nc(CN2CCC(Cc3ccccc3)CC2)n1 | -3.8 | 41.5% | -58.9* | 1.1%
c1ccc(CCNc2nc(-c3ccccn3)nc3ccccc23)cc1 | -26.0 | 19.5% | -70.4* | -15.5%
Cc1cc(N)ncc1[N+](=O)[O-] | 5.7 | 9.4% | 8.5 | 6.8%
Cc1ccc(S(=O)(=O)N(CC(O)CN2CCCC2)c2ccccc2)cc1 (configuration not stated) | -24.6 | 1.6% | ? | 6.7%
Cc1cccc(N2CCN(C(=O)Cn3nc(C)c4sc5ccccc5c4c3=O)CC2C)c1 (configuration not stated) | 1.4 | -1.2% | · | ·
COc1cccc(NS(=O)(=O)c2ccc(S(=O)(=O)N3CCOCC3)cc2)c1 | 39.9* | 10.4% | 14.1 | ·
C(=C\c1ccccc1)/C=N/Nc1nc(N2CCCCC2)nc(N2CCCCC2)n1 | 1.7 | -21.5% | 9.7 | 0.2%
Cc1ccc(Cl)cc1N1CCN(S(=O)(=O)c2ccc3c(c2)CC(=O)N3C)CC1 | 68.6*! | -6.1% | -14.2 | 10.4%
CCN(CC)C(=O)Nc1ccc(OCC(O)CNC(C)(C)C)c(C(C)=O)c1 (configuration not stated) | 1.7 | · | · | ·
OC(COc1ccccc1)CN1CCCCC1 (configuration not stated) | -27.8 | ? | ? | 2.2%
Cc1ccc(NC(=O)C[n+]2cc(-c3ccc(C)cc3)n3c2CCC3)cc1 | -28.8 | -5.8% | -65.5* | 3.1%
O=C(CN1C(=O)C2(OCCO2)c2ccccc21)c1ccc(Cl)cc1 | 2.7 | -8.8% | -22.0 | ·
CN(C)CCOC(=O)COc1ccc(Cl)cc1 | 45.0*! | 4.5%[56.9 µM] | -9.0 | 28.4%
O=C1C(Nc2ccccc2)=C(N2CCCCC2)C(=O)c2ccccc21 | -2.7 | -18.5% | -60.1* | -4.7%
COc1ccc(N2CCN(CCCNC(=O)c3cc4sccc4n3C)CC2)cc1 | -64.5 | 6.4% | -57.3* | ·
CCOC(=O)N1CCN(C(=O)CSCC(=O)Nc2nc(-c3ccc(-c4ccccc4)cc3)cs2)CC1 | 55.8* | -14.8% | 137.4 | ?
CCCCOc1ccc(OCCCN2CCOCC2)cc1 | 87.3*! | 14.4% | 4.9 | -4.0%
CC1=NN(c2nc(N)nc(/C(C#N)=C/c3ccc([N+](=O)[O-])o3)n2)C(C)(C)C1 | -7.5 | -28.8% | -60.9* | -10.2%

Screening results (PubChem)
